Screens deposited in PubChem by several laboratories.
SRC2 inh: inhibits human steroid receptor coactivator 2. inhibition, % at 9 µM. HEK293 GAL4-SRC2 luciferase reporter, luminescence. Q15596. 0.17% of 370,000 active. AID 651957;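 active = inhibition above the mean inhibition of all tested compounds plus 3 SD, set per campaign, cut at about 52% in these data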
Gli-Sufu block: antagonists of Gli-Sufu signaling; 0.74% of 340,000 active; Sufu-KO-LIGHT fibroblasts, Gli luciferase reporter luminescence; inhibition, % at 5 µM;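 active = inhibition above about 55%, limit read from the data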
COUP-TFII inh: NR2F2 (human) inhibition, primary screen; P24468; HEK293T NGFI-A luciferase reporter, luminescence; inhibition, % at 8.6 µM; 0.7% of 370,000 active;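 active = inhibition above a per-plate cutoff, mean inhibition of test wells between control levels plus 3 SD, cut at about 38% in these data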;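 also: cells cotransfected with COUP-TFII expression vector driving the NGFI-A reporter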
SRC3 inh: inhibitors of human steroid receptor coactivator 3 (SRC3); HEK293 GAL4-SRC3 luciferase reporter, luminescence; 0.17% of 360,000 active; inhibition, % at 3.6 µM;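 active = inhibition above a per-campaign cutoff, the mean of all compounds plus 3 SD, cut at about 60% in these data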;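 also: higher means less SRC3-driven luciferase light from the GAL4 reporter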
Target sequence (Q9Y6Q9 whole entry, looked up, the tested form may be a part): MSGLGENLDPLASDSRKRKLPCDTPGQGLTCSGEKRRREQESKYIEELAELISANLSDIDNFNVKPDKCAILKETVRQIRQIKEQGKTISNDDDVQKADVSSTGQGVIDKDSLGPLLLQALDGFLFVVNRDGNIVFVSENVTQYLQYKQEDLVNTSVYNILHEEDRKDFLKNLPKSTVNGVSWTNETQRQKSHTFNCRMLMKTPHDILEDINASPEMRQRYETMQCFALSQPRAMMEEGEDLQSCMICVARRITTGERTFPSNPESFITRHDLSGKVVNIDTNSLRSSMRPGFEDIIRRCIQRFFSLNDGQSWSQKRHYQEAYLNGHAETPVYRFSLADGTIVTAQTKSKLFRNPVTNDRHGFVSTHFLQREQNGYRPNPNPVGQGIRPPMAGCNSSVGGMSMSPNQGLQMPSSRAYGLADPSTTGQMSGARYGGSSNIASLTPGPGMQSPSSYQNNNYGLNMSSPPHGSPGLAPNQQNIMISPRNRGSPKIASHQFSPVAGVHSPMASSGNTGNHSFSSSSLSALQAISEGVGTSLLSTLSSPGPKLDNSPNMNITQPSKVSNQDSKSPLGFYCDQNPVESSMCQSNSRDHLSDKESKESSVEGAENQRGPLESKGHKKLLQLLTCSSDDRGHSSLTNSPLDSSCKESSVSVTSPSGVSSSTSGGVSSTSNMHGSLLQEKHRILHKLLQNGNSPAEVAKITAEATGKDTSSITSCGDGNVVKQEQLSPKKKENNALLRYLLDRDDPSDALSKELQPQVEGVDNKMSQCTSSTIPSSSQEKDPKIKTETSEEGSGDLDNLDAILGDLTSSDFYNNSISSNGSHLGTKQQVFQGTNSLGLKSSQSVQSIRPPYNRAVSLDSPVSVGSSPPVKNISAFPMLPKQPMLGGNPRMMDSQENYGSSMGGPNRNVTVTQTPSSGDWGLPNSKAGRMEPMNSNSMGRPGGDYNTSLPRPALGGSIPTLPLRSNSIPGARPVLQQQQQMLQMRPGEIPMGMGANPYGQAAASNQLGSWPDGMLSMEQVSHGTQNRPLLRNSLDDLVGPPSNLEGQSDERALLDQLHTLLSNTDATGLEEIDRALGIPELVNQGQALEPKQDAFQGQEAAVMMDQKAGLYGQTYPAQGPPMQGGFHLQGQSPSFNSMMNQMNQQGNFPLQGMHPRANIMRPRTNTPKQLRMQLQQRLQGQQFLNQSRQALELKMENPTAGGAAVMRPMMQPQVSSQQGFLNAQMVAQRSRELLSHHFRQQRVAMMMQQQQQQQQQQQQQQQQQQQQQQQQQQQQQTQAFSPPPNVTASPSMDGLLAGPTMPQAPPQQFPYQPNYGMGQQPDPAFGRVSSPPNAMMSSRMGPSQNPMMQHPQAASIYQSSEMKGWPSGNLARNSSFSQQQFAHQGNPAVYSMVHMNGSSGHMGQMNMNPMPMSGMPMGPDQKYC
LRH-1 inv ag: suppresses constitutive activity of human LRH-1 | 0.13% of 360,000 active | HEK293T StAR-luciferase reporter, LRH-1 transfected, 24 h | O00482 | inhibition, % at 3.6 µM;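 active = inhibition above the mean inhibition of all tested compounds plus 3 SD, cut at about 73% in these data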
NCOA1 inh: inhibitors of human steroid receptor coactivator 1 (SRC1); 0.12% of 360,000 active; HEK293 GAL4-SRC1 luciferase reporter, luminescence; inhibition, % at 3.6 µM; AID 588354; Q15788;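 active = inhibition above the campaign mean plus 3 SD, with each screening campaign given its own cutoff, cut at about 60% in these data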
Numbers stand for hits; 0 = inactive; - = no result given; ! = not confirmed by another sample. Rows were chosen to be rich in hits. Some 1.3% of all compounds tested hit in one or more screens of this group.

SMILES	SRC2 inh	Gli-Sufu block	COUP-TFII inh	SRC3 inh	LRH-1 inv ag	NCOA1 inh
CCOC(=O)c1[nH]cnc1N=Nc1c(O)ccc2ccccc12	0	57	0	0	0	0
Cc1ccc(S(=O)(=O)n2ccc3c(OCCOCCSCC(NC(=O)OC(C)(C)C)C(=O)O)cccc32)cc1 (stereo not drawn)	0	0	0	0	0	0
CN1CCCN(C(=O)c2ccc(Cl)s2)CC1	0	0	0	0	0	0
COc1ccccc1C(=O)NCCNc1nc2cc(C)cc(C)c2cc1C#N	0	0	0	0	0	0
COc1ccc(N=C(NN)c2ccc3ccccc3n2)cc1	63	0	75	0	77	0
Cc1cc(NC(=O)c2ccccc2)c(Cl)cc1N	66	0	0	0	0	0
COc1ccc(C(=O)NCCNc2nc3cc(C)cc(C)c3cc2C#N)c(OC)c1	77	-	0	-	0	-
C=CCSc1nsc(NC(=O)Nc2ccc(F)cc2)n1	0	0	54	0	0	0
C=C(C)Cn1c(=O)c2c(nc3n2CC(C)CN3Cc2ccccc2)n(C)c1=O (stereo not drawn)	0	0	0	0	0	0
CCN1/C(=C/C(C)=O)Sc2ccc(OC)cc21	0	0	0	0	0	0
CCC(C)(C)c1ccc(OCCCC[n+]2ccc(C)cc2)c(C(C)(C)CC)c1	0	84	0	-	-	-
O=C(CC(Nc1ccccc1)C(=O)O)c1ccccc1 (stereo not drawn)	0	0	0	0	0	0
Cc1c(C)c2cccnc2c2ncccc12	-	92	-	0	87	0
CC(C)(C)c1ccc(S(=O)(=O)N2CCN(C(=O)C(=O)c3cccc(C(F)(F)F)c3)CC2)cc1	0	-	0	-	-	-
CCCCCc1ccc(OCCOCCn2c[n+](C)c3ccccc32)c(CCCCC)c1	-	87	-	0	0	0
CCN(CC)c1ccc2cc(NC(=O)CCC(=O)O)c(=O)oc2c1	85	0	83	0	0	0
COc1cccc2c1C(=N)c1c(O)c3c(c(O)c1C2=O)CC(O)(C(C)=O)CC3OC1CC(N)C(O)C(C)O1 (stereo not drawn)	-	75	-	0	0	0
O=C(N[C@H](C(=O)N1CCC[C@H]1C(=O)NCCc1ccccc1Cl)C1CCCCC1)c1cccs1	0	-	0	-	-	-
CCc1c(-c2ccccc2)ncn1CCc1ccccc1OC	0	-	0	-	-	-
C#Cc1ccc([C@@H]2C=C(C(=O)N3CCN(Cc4ccccc4)CC3)O[C@H](OCCCCO)C2)cc1	-	-	-	0	89	0
CC(C)(C)C(=O)/C(=C/c1ccncc1)n1cncn1	72	0	0	63	0	0
Cc1csc(NC(=O)C(C)Oc2ccc(Cl)cc2C)n1 (stereo not drawn)	0	0	0	0	0	0
OCC1OC(n2ccc3c2ncn2ncnc32)C(O)C1O (stereo not drawn)	0	-	0	0	0	62
OC1(c2cccc(C(F)(F)F)c2)CCN(c2ncnc3c2[nH]c2ccc(F)cc23)CC1	0	0	47	0	0	0
CCCCCCCCC[n+]1cccc2c3ccccc3ccc21	-	0	-	71	96	0
SMILES	SRC2 inh	Gli-Sufu block	COUP-TFII inh	SRC3 inh	LRH-1 inv ag	NCOA1 inh
CCOc1ccc2nc3cc(NCc4ccc(OC)cc4)ccc3c(N)c2c1	-	64	-	0	0	0
Cc1cc(C(=O)COc2cccnc2[N+](=O)[O-])c(C)n1-c1ccccc1	0	0	0	66	0	69
CN1/C(=C/c2cc[n+](C)c3ccccc23)C=Cc2ccccc21	-	89	-	0	0	0
COc1ccc(-n2c(C)c(C(C)=O)c3cc(OC(C)=O)ccc32)cc1	0	0	0	0	0	62
Cc1ccc(/C=N/Nc2ccnc3cc(Cl)ccc23)c(C)c1	0	60	0	0	0	0
CC(C)(Oc1ccc(Cl)cc1)C(=O)Nc1ccc2oc(=O)ccc2c1	0	0	0	0	0	0
CN(C)c1ncnc2c1nnn2C1OC(CO)C(O)C1O (stereo not drawn)	0	-	0	69	98	64
COc1cc([C@@H]2c3cc4c(cc3[C@@H](O[C@@H]3O[C@@H]5CO[C@@H](C)O[C@H]5[C@H](O)[C@H]3O)[C@H]3COC(=O)[C@H]23)OCO4)cc(OC)c1O	0	82	0	65	0	80
COc1ccc(/C=C/c2c([N+](=O)[O-])c(=O)n(C)c(=O)n2C)c(OC)c1	0	0	0	0	0	0
N=C1S/C(=C\c2ccc(-c3cccc(Cl)c3)o2)C(=O)N1c1nccs1	0	88	0	0	0	0
CN(c1ccc(OCC(=O)OCC(=O)Nc2ccc(F)cc2)cc1)S(=O)(=O)c1ccc(Cl)cc1	0	0	0	0	0	0
COc1cc(C=NO)nc(-c2ccccn2)c1	0	87	0	86	84	79
CN(Cc1cnc2nc(N)nc(N)c2n1)c1ccc(C(=O)N[C@@H](CCC(=O)O)C(=O)O)cc1	0	57!	0	0	0	68!
C[C@H](O)[C@@H]1C(=O)N2CCc3ccc(-c4ccccc4)cc3[C@@H]2C[C@@H]1N(C)C(=O)c1ccc(C#N)cc1	0	0	0	0	0	0
CC(=O)[C@H]1CC[C@H]2[C@@H]3CCC4=CC(=O)CC[C@]4(C)[C@H]3CC[C@]12C	0	0	0	0	0	0
O=S1(=O)CC(N2CCCC2)CN1Cc1cn(Cc2ccc(C(F)(F)F)cc2)nn1 (stereo not drawn)	0	-	0	-	-	-
CCCCCCCCCCCCCCCCn1cc[n+](CC(C)=O)c1	-	73	-	0	0	0
CN(CCO)C(=O)c1nc[nH]c1C(=O)N1CCN(c2ccccc2)CC1	0	-	0	-	-	-
O=C1NC(c2ccccc2)(c2ccccc2)C(=O)N1CNc1ccccn1	0	-	0	-	-	-
CC(C)CCCCCCCCCCCCC(=O)NCC(=O)NC1C(O)C(O)C(Nc2ncnc3nc[nH]c23)OC1C(O)CO (stereo not drawn)	-	85	-	93	99	95
c1ccc2c(-c3cnc4cccnn34)cncc2c1	0	-	0	0	0	0
O=C(O)c1cc2c(N3CCC(Cc4ccccc4)CC3)ncnc2s1	0	0	0	0	0	0
CC(C)(N[C@@H](Cc1ccccc1)C(=O)NCCCc1ccccc1)C(=O)NCc1ccccc1	-	-	0	-	-	-
CCOC(=O)C(C(C)=O)c1c(Br)c(O)c(O)c2c(C(=O)c3ccc(C)cc3)coc12 (stereo not drawn)	0	0	0	80	0	0
Cc1cc(-c2n[nH]c(=S)n2N=Cc2ccc(O)cc2)n[nH]1	0	-	0	-	-	-
CCOC(=O)c1c(C)n(-c2ccc(C)cc2)c2c(C(C(C)=O)C(=O)O)c(Br)c(O)c(O)c12 (stereo not drawn)	0	0	0	0	0	0
O/N=C/c1cccc[n+]1CCCCCC[n+]1ccccc1/C=N/O	0	0	0	0	0	0
